# Measured values reported in PubChem BioAssay AID624054 (National Center for Advancing Translational Sciences (NCATS), 2012).
# Activity calls are given as the source filed them.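 The calls were made as follows: active = IC50 at or below 10 µM; inconclusive = IC50 above 10 µM but below 20 µM; inactive = IC50 of 20 µM or more.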
# Target: Neuropeptide S receptor (Homo sapiens) (UniProt Q6W5P4)
# Experiment: Robust Characterization of cAMP Signal Transduction for Antagonists of the Neuropeptide S Receptor: SAR
# Conditions: CHO-NPSR cells, NPS-stimulated cAMP, TR-FRET
# Excerpt: Neuropeptide S receptor (NPSR), previously known as GPR154, is a recently de-orphanized G protein coupled receptor. Its endogenous ligand is the 20 amino acids peptide Neuropeptide S (NPS). […] NPS and its receptor are found in various tissues. Specifically they are highly expressed in brain areas that have been implicated in modulation of arousal, stress and anxiety. Central administration of NPS in mice produces an unusual profile of activity by inducing wakefulness and arousal, while at the same time suppressing anxiety. Therefore, NPSR may represent a novel drug target for the treatment of sleep and anxiety disorders. To identify NPSR antagonists, we developed a cell-based cAMP assay. NPS can stimulate the production of cAMP in Chinese hamster ovary cells stably expressing NPS receptor. This change in intracellular cAMP level can be detected by a homogeneous LANCE cAMP assay based on the TR-FRET (time resolved fluorescence resonance energy transfer) between a europium-labeled cAMP tracer complex and a cAMP-specific antibody labeled with Alexa Fluor 647. The europium-labeled cAMP tracer complex is formed by the tight interaction between Biotin-cAMP (b-cAMP) and streptavidin labeled with Europium-W8044 chelate (Eu-SA). Light pulse at 320 nm excites the europium of the cAMP tracer and the energy emitted is transferred to the Alexa molecule bound to the cAMP antibody, generating a TR-FRET signal at 665 nm. Residual energy from the europium will produce a light at 620 nm. The native unlabeled cAMP from cell lysates competes with the europium-cAMP tracer for antibody binding and reversely reduces the emission signal of Alexa by interrupting FRET between the two labeled molecules. Both emission signals from the FRET donor (620 nm) and the acceptor (665 nm) can be detected by a plate reader in the TRF mode. Expression of result in fluorescence ratio (665 nm/620 nm) helps to normalize differences due to cell density and reagent dispensing. This assay was successfully optimized to a 1536-well plate format. Select compounds from the primary screen (AID 1461) were chosen for confirmation based on potency, efficacy, SAR, and activity across other assays in PubChem and at NCGC. Other compounds are analogs of active compounds from the primary screen. […]
# A Chinese hamster ovary (CHO) cell line stably expressing the NPS receptor (CHO-NPSR) was obtained from Dr. Heilig lab at NIAAA and maintained in F-12 Kaighn's media (Invitrogen, Carlsbad, CA, 21127) supplemented with 10 % FBS, 100 units/ml penicillin, 100 ug/ml streptomycin and 250 ug/ml geneticin at 37C, 5% CO2 in a humidified atmosphere. […] IC50 values were determined from concentration-response data modeled with the standard Hill equation. […]
# Sequence of Neuropeptide S receptor (Homo sapiens) (Q6W5P4 whole entry, looked up): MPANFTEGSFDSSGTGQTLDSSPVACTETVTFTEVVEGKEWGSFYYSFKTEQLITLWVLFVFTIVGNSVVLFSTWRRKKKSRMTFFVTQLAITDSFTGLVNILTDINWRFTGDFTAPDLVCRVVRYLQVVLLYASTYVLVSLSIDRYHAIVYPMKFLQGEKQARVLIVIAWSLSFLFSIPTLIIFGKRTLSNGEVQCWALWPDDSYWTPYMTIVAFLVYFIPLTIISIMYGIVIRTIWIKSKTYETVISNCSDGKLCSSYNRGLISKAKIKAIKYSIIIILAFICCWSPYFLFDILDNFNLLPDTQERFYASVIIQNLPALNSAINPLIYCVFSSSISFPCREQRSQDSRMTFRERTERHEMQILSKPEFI
row,Structure (SMILES),IC50
1,COc1ccc(C2c3c(ncn(CCN4CCOCC4)c3=N)Oc3ccc4ccccc4c32)cc1OC (centres undefined),296 nM (active)
2,CCC(C)(CCN1CCOCC1)N(Cc1cc2ccccc2n(C)c1=O)C(=O)C1CCCCC1 (centres undefined),17.6 nM (active)
3,O=C1OC(c2ccccc2)(c2ccccc2)N2CCN(C(=O)NCc3ccc(F)cc3)CC12 (centres undefined),208 nM (active)
4,Cc1c(P(=S)(c2ccccc2)c2ccccc2)[n+]2ccccc2n1C/C=C/c1ccccc1,22.1 nM (active)
